PrPC surface inh – inhibitors of human cell surface prion protein PrPC, primary screen, cell-based, TR-FRET; TR-FRET read-out; hit rate 0.43% among 370,000; AID 720596, 2013; inhibition, % at 13.8 µM; in the data active means inhibition above about 24%; further: 0% = median of the test wells and 100% = reference compound wells
GDH-TPI counter-1 – GDH-TPI coupling enzyme inhibitors, primary screen, artefact control for M. tuberculosis FBA inhibitor project, biochemical, absorbance, full deck; hit rate 1.2% among 360,000; AID 588335, 2011; inhibition, % at 4.8 µM; GDH-TPI coupled enzyme counterscreen, NADH absorbance; in the data active means inhibition above about 30%;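 further: 0% = DMSO wells and 100% = wells lacking the enzyme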
BH1578 lux ind – inducers of Vibrio cholerae quorum light production without autoinducers, primary screen, BH1578 luxS cqsA deficient, single point. V. cholerae BH1578 lux reporter, luminescence, 6 h. activation, % at 18.7 µM. hit rate 0.16% among 350,000. AID 588436, 2011; in the data active means activation mostly above about 9.7%, no sharp cut-off
3CLpro inhibitor – SARS-CoV 3CLpro protease inhibitors, primary screen, biochemical, quenched FRET; recombinant SARS-CoV 3CLpro, quenched FRET peptide cleavage; inhibition, % at 6 µM; hit rate 0.14% among 290,000; AID 1706, 2009; in the data active means inhibition above about 12%
Mtb FBA inh – Mtb FBA enzyme inhibitors, primary screen, biochemical, fluorescence, strain H37Rv; Fructose-bisphosphate aldolase (Mycobacterium tuberculosis (strain ATCC 25618 / H37Rv)), …; hit rate 2.3% among 360,000; inhibition, % at 1 µM; purified M. tuberculosis FBA, fluorescence read-out; AID 588726, 2011;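 further: 0% = vehicle and 100% = reference inhibitor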
Target sequence (P9WQA3 whole entry, looked up): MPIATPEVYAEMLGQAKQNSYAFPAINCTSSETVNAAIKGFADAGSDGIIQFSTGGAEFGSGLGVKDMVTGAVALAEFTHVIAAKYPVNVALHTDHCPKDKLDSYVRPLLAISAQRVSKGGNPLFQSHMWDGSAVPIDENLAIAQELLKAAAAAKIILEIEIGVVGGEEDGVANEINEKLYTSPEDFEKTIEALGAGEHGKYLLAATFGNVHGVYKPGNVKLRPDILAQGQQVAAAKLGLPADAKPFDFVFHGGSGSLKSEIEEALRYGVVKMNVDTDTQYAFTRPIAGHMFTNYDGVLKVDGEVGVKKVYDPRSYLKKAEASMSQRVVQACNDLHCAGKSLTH
Mtb FBA confirm – M. tuberculosis aldolase blockers, biochemical, fluorescence, strain H37Rv, confirmation | inhibition, % at 1 µM | purified M. tuberculosis FBA, fluorescence read-out | hit rate 78% among 5,600 | shares compounds with Mtb FBA inh;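 further: 0% = vehicle wells and 100% = reference inhibitor wells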
GDH-TPI counter-2 – GDH-TPI coupling enzyme inhibitors, artefact control for M. tuberculosis FBA inhibitor project, biochemical, fluorescence, high throughput; inhibition, % at 1 µM; AID 652141, 2013; hit rate 81% among 5,600; GDH-TPI coupled enzyme counterscreen; shares compounds with Mtb FBA inh; in the data active means inhibition above about 10%
Starred values were filed as active, the others as inactive. In the library only some 3.9% were active in any assay of this set; here they are far more common. Unless noted, no stated cut-off is given here; in the data, active means inhibition above about 27%; inactive means the rest.

`CN(C)CCNC(=O)c1cc2c(s1)-c1ccc(Cl)cc1SC2` gave PrPC surface inh -5, GDH-TPI counter-1 6, BH1578 lux ind 0, 3CLpro inhibitor 2, Mtb FBA inh 34*, Mtb FBA confirm 106* and GDH-TPI counter-2 90*.
For CCOC(CNC(=O)c1cc2c(=O)n(CC)c3ccccc3c2s1)OCC the results were PrPC surface inh -7, GDH-TPI counter-1 19, BH1578 lux ind 0, 3CLpro inhibitor -8 and Mtb FBA inh 18.
CC(C)(C)c1ccc(C(=O)NCc2ccccc2)cc1 was read as PrPC surface inh 4, GDH-TPI counter-1 -6, BH1578 lux ind 0, 3CLpro inhibitor 0 and Mtb FBA inh 2.
COc1nc(-c2ccccc2)ccc1-c1noc(C)n1 was read as PrPC surface inh 0, GDH-TPI counter-1 27, BH1578 lux ind 0, 3CLpro inhibitor -4 and Mtb FBA inh -1.
`CC(C)CNC(=O)c1c(N)n(Cc2ccc3c(c2)OCO3)c2nc3ccccc3nc12` gave PrPC surface inh -2, GDH-TPI counter-1 12, BH1578 lux ind inactive, 3CLpro inhibitor 9, Mtb FBA inh 27*, Mtb FBA confirm 79* and GDH-TPI counter-2 66*.
Screening Cc1cccc(NC(=O)Cn2c(O)c(N=NC(N)=S)c3ccccc32)c1 returned PrPC surface inh -9, GDH-TPI counter-1 26, BH1578 lux ind 0, 3CLpro inhibitor 2, Mtb FBA inh 35*, Mtb FBA confirm 187* and GDH-TPI counter-2 146*.
N#CCSc1n[nH]c2nc3c(c(=O)n12)C1(CCCCC1)Cc1ccccc1-3 was read as PrPC surface inh -2, GDH-TPI counter-1 3, BH1578 lux ind inactive, 3CLpro inhibitor 8, Mtb FBA inh 28*, Mtb FBA confirm -1 and GDH-TPI counter-2 -3.
For Cc1cc(OCC(=O)NCc2ccncc2)c2c3c(c(=O)oc2c1)CCCC3 the results were PrPC surface inh -8, GDH-TPI counter-1 4, BH1578 lux ind 0, 3CLpro inhibitor -4, Mtb FBA inh 85*, Mtb FBA confirm 122* and GDH-TPI counter-2 94*.
COc1cccc(C2NC(=S)NC(C)=C2C(C)=O)c1 (centres undefined) was read as PrPC surface inh 2.
For COC(=O)c1ccc(-c2nc3cc(N)ccc3o2)cc1 the results were PrPC surface inh 3, GDH-TPI counter-1 18, BH1578 lux ind inactive, 3CLpro inhibitor 4 and Mtb FBA inh -4.
For Clc1ccc2nc(-c3ccc4c(c3)OCO4)cn2c1 the results were PrPC surface inh 3, GDH-TPI counter-1 29, BH1578 lux ind 3, 3CLpro inhibitor 1, Mtb FBA inh 45*, Mtb FBA confirm active and GDH-TPI counter-2 active.
For CCN1CCN(C(=O)COc2ccc3c(c2)C(=O)CC2(CCN(C(C)=O)CC2)O3)CC1 the results were PrPC surface inh -7, GDH-TPI counter-1 -6, BH1578 lux ind 0, 3CLpro inhibitor 2, Mtb FBA inh 33*, Mtb FBA confirm 61* and GDH-TPI counter-2 56*.
For CCOc1ccc(-c2cccc(NC(=O)c3ccco3)c2)nn1 the results were PrPC surface inh 5, GDH-TPI counter-1 0, BH1578 lux ind -1 and Mtb FBA inh 0.
O=C(NC(=S)Nc1nc2ccc(F)cc2s1)c1ccco1 was read as PrPC surface inh 2, GDH-TPI counter-1 9, BH1578 lux ind 0, 3CLpro inhibitor -1 and Mtb FBA inh 4.
`CON(C)C(=O)[C@H]1C[C@@H]2[C@H](C[C@@H](c3ccccc3)[C@H]1C)N(c1ccc(F)cc1)C(=O)N2CCCOc1ccccc1` gave PrPC surface inh 9.
For Cc1cn([C@H]2C[C@H](O)[C@@H](CCC(=O)NCc3ccccc3)O2)c(=O)[nH]c1=O the results were PrPC surface inh -8, GDH-TPI counter-1 -10, BH1578 lux ind -1 and Mtb FBA inh 1.
COC(=O)c1ccc(-c2nc(CN3CCC(C(=O)N4CCOCC4)CC3)c(C)o2)cc1 was read as GDH-TPI counter-1 -3, BH1578 lux ind inactive, 3CLpro inhibitor 2, Mtb FBA inh 48*, Mtb FBA confirm 47* and GDH-TPI counter-2 37*.
CCN(CC)c1ccc2cc(S(=O)(=O)c3ccc(Cl)cc3)c(=O)oc2c1 was read as PrPC surface inh 5, GDH-TPI counter-1 16, BH1578 lux ind 0, 3CLpro inhibitor -4 and Mtb FBA inh 9.
For O=P(c1ccccc1)(c1ccccc1)c1nc(-c2ccccc2)oc1NCc1ccccc1 the results were PrPC surface inh 8, GDH-TPI counter-1 1, BH1578 lux ind 0, 3CLpro inhibitor -3 and Mtb FBA inh 4.
For Cc1ccc(-c2cc(C(=O)NCc3cnn(C)c3C)c3cc(Br)ccc3n2)cc1 the results were PrPC surface inh 15, GDH-TPI counter-1 13, BH1578 lux ind 1, 3CLpro inhibitor -6 and Mtb FBA inh -2.
`CC(C)n1ncc2c(C(=O)NCCc3ccc(S(N)(=O)=O)cc3)cc(C3CC3)nc21` gave PrPC surface inh 5, GDH-TPI counter-1 -2, BH1578 lux ind -1, Mtb FBA inh 28*, Mtb FBA confirm active and GDH-TPI counter-2 active.
Screening CCCC1C2CN(C(C)C)CC=C2C(C#N)=C(N)C1(C#N)C#N (centres undefined) returned PrPC surface inh -32, GDH-TPI counter-1 16, BH1578 lux ind 1, 3CLpro inhibitor -4, Mtb FBA inh 46*, Mtb FBA confirm 26 and GDH-TPI counter-2 29*.
Screening CCN1C(=O)[C@H]2[C@@H](c3ccc(-c4cc(C(C)=O)cs4)cc3)N3CCCC[C@@]3(C(=O)OC)[C@H]2C1=O returned PrPC surface inh -1, GDH-TPI counter-1 10, BH1578 lux ind -1 and Mtb FBA inh 4.
Screening Cc1ccc2cc(C#N)c(NCCNC(=S)NCCCN(C)C)nc2c1C returned PrPC surface inh 11, GDH-TPI counter-1 3, BH1578 lux ind 0, 3CLpro inhibitor -7 and Mtb FBA inh 15.
Screening CCCCS(=O)(=O)Nc1ccc(C)cn1 returned PrPC surface inh -1, GDH-TPI counter-1 -1, BH1578 lux ind inactive, 3CLpro inhibitor 1, Mtb FBA inh 41*, Mtb FBA confirm active and GDH-TPI counter-2 active.
`Cc1cccnc1NC(=O)Nc1cccc2ccccc12` gave PrPC surface inh 5, GDH-TPI counter-1 -2, BH1578 lux ind inactive, 3CLpro inhibitor 0, Mtb FBA inh 56*, Mtb FBA confirm 90* and GDH-TPI counter-2 73*.
For CCN(CC)CCN(Cc1cc2cc3c(cc2[nH]c1=O)OCO3)C(=S)NCC1CCCO1 (centres undefined) the results were PrPC surface inh 0, GDH-TPI counter-1 17, BH1578 lux ind -1, 3CLpro inhibitor 3, Mtb FBA inh 56*, Mtb FBA confirm 95* and GDH-TPI counter-2 70*.
